# In PubChem BioAssay:
# Several values for one entry are separate records, joined by “and”; a condition that tells them apart may be missing. Identical values can stand only once. Activity calls are given as the source filed them.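 How the source made its calls, unless noted: active means thallium flux through the channel raised or lowered by more than 3 SD from vehicle-only wells, actives on both sides; inactive means the rest.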
# Key:
# [1] = stimulators of nuclear beta-catenin in C2C12, primary screen, imaging, WNT3A-conditioned medium, mouse C2C12, NPC library (AID 1117326; in the data active means nuclear beta-catenin stimulation mostly above about 4.2%, no sharp cut-off; inactive means mostly below about 10%); details: stronger effect = higher value
# [2] = stimulators of insulin release from INS-1E, primary screen, cell-based, 5 mM glucose, NPC library (AID 1117329;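 active means compound raises insulin release from rat beta cells at 5 mM glucose, no numeric limit stated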); details: rat INS-1E insulin secretion, at 10 µM, stronger effect = higher value
# [3] = growth inhibition of GSK3B-pretreated HCT116 cells – cell-based, CellTiter-Glo, 0.2 to 20 µM (AID 1117336;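 active means compounds lowering colon cancer cell viability after pretreatment blocking the GSK3B kinase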); details: HCT116 viability after GSK3B inhibitor, at 20 µM, stronger effect = higher value
# [4] = inhibition of endothelial tube formation, primary screen, imaging, VEGF stimulated, CD31 staining, tube area, NPC library (AID 1117340;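 active means compound that reduces growth-factor-driven endothelial tube area in a mixed cell culture, no cutoff stated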); details: VEGF-stimulated ADSC/ECFC co-culture, at 10 µM, stronger effect = higher value
# [5] = glucagon-like peptide 1 release enhancers, primary assay, NCI-H716 cell line, NPC library (AID 1117341;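 active means compound raises GLP1 secretion from the human gut endocrine cells, with no numeric limit stated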); details: NCI-H716 cells, at 10 µM, stronger effect = higher value
# [6] = HCT116 colon cancer cell growth inhibition, primary screen, CellTiter-Glo luminescence, NPC library (AID 1117342;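 active means compounds that lower survival of HCT116 colon cancer cells in the luminescence readout, no numeric limit stated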); details: at 20 µM (top of the series)
# [7] = CellTiter-Glo luminescent readout of SW480 viability loss, NPC library primary (AID 1117343;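 active means compounds that lower viability of the colon cancer cells in the luminescence readout, with no numeric limit stated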); details: CellTiter-Glo luminescence; at 20 µM (top of the series)
# [8] = decreased DLD-1 cellular survival, CellTiter-Glo luminescent readout, NPC compound collection, primary HTS (AID 1117346;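 active means compounds that lower survival of DLD-1 colon cancer cells in the luminescence readout, no cutoff given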); details: DLD-1 viability, CellTiter-Glo luminescence; at 20 µM (top of the series)
# [9] = biological target: 6-phosphogluconate dehydrogenase, decarboxylating (Homo sapiens) (UniProt P52209); assay: 6PGD enzyme inhibitors, primary screen, biochemical, human, recombinant enzyme, NADPH absorbance (AID 1159550;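 active means at least 20% inhibition of 6-phosphogluconate dehydrogenase activity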); details: recombinant 6PGD, NADPH absorbance 341 nm; at 10 µM; stronger effect = higher value
# Chain of 6-phosphogluconate dehydrogenase, decarboxylating (Homo sapiens) (P52209 whole entry, looked up): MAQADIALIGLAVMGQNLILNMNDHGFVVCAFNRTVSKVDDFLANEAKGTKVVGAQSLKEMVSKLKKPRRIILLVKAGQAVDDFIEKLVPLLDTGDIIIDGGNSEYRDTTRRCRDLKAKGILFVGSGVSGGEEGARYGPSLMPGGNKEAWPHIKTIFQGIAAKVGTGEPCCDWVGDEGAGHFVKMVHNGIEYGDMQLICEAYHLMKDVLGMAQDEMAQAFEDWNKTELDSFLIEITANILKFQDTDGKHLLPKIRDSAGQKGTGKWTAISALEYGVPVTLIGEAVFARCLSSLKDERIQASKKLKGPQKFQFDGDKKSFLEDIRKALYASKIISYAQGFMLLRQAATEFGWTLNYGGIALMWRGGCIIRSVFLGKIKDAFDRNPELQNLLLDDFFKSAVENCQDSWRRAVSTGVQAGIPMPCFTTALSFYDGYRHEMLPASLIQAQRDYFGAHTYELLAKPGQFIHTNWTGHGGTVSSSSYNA
# [10] = differential killing of epithelial or mesenchymal cells, primary screen, imaging, PC-3E GFP, TEM4-18 mCherry, co-culture (AID 1345086;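 active means compounds killing one labelled cell type while sparing the other, by normalised counts and ratio limits, not self-fluorescent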;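 on all read-outs here: cells exposed to compound for 72 h before imaging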;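 on red/green cell ratio (normalised): normalised mesenchymal count divided by normalised epithelial count so high means epithelial killing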); details: imaging cell counts, at 1 µM; for red/green cell ratio (normalised): actives lie on both sides, counts scaled to control wells, 1 = unselective
# [11] = sensitizers of A549 cells to miR-34 induction, primary screen, imaging, A549 dox-inducible miR-34, nuclei and caspase counts (AID 1347080;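 active means compounds whose cell count with miR-34 switched on is under 0.7 times the count with it off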); details: A549 miR-34 inducible, Hoechst nuclei count, 48 h
# [12] = survival rescue of mitochondrial mutant cells in low glucose, primary screen, MELAS cybrids, Rieske KO mouse fibroblasts, CellTiter-Glo (AID 1508586;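 active means mean z-score across replicates of 1.96 or higher in either the MELAS or the Rieske mutant cell line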;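 further: z relative to plate mean and SD of compound and empty wells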)
# [13] = biological target: NAD(+) hydrolase SARM1 (Homo sapiens) (UniProt Q6SZW1); assay: SARM1 TIR NADase inhibitors, cell lysate, NAD-Glo luminescence (AID 1508614;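 active means compound whose remaining NAD level is above about 45 nM, limit read from the data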); details: SAM-TIR HEK293T lysate NADase, at 1 µM, stronger effect = higher value
# Chain of NAD(+) hydrolase SARM1 (Homo sapiens) (Q6SZW1 whole entry, looked up, the tested form may be a part): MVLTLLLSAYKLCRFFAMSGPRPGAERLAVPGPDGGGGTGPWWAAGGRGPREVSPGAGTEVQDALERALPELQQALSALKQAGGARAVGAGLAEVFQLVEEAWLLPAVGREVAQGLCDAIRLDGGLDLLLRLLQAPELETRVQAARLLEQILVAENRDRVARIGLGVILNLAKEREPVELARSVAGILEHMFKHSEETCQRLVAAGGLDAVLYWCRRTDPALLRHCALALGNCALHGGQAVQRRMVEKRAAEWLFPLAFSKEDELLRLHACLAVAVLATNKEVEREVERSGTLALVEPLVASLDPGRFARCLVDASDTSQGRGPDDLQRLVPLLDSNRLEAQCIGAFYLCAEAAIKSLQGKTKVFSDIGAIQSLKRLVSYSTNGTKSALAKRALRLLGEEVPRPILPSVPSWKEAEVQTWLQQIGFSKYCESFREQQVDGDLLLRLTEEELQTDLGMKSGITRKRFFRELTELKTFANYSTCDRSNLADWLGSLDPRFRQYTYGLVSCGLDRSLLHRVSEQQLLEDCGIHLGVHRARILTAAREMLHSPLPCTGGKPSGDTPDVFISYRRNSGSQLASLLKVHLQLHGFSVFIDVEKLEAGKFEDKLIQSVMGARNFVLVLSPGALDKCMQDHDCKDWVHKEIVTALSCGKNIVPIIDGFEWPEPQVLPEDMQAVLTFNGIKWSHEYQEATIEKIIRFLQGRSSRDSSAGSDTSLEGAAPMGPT
# [14] = biological target: Mitogen-activated protein kinase 7 (Homo sapiens) (UniProt Q13164); assay: ERK5 transactivation activators in reporter cells, primary screen, cell-based, HTS (AID 1508626;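 active means luciferase signal above three times the same-plate solvent-only control wells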;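 further: luciferase driven by Gal4-ERK5 fusion binding five Gal4 sites before minimal TATA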); details: HeLa Gal4-ERK5 transactivation, 18 h, at 5 µM, stronger effect = higher value
# Chain of Mitogen-activated protein kinase 7 (Homo sapiens) (Q13164 whole entry, looked up, the tested form may be a part): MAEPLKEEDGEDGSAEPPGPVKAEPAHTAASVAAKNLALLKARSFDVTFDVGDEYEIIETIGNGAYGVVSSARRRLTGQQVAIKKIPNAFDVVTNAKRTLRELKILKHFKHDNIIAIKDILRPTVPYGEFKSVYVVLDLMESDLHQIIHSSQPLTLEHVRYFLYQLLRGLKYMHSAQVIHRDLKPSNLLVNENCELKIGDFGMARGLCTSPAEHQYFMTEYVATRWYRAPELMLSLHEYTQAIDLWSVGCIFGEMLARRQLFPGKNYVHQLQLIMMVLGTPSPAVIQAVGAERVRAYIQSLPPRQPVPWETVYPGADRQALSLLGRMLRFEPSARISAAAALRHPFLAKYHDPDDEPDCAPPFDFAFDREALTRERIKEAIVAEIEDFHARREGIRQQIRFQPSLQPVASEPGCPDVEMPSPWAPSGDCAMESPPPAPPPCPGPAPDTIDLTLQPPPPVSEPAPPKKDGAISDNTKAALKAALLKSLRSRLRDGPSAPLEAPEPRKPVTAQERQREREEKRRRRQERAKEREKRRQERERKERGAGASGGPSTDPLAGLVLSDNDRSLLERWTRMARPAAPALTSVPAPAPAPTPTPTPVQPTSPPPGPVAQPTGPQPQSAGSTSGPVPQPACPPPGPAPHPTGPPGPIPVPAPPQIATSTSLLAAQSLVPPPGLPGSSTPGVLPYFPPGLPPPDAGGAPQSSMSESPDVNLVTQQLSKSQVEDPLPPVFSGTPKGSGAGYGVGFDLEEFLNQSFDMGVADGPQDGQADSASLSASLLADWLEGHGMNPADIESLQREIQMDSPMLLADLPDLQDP
# F380Y = assay: modulators of BK channel variants, profiling panel, selectivity assay, cell-based, U2OS BacMam, thallium flux, beta subunits (AID 1259406); details: at 30 µM;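 further: initial slope of Thallos dye fluorescence rise after thallium is added; log ratio against the mean of 0.3% DMSO vehicle wells on the same plate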
# F380Y/beta2Delta = assay: as above; details: at 30 µM
# [15] = biological target: Calcium-activated potassium channel subunit alpha-1 (Homo sapiens) + Leucine-rich repeat-containing protein 26 (Homo sapiens) (UniProt Q12791+Q2I0M4); assay: as above; details: F380Y/Slo1WT/gamma1, at 30 µM
# Chain of Calcium-activated potassium channel subunit alpha-1 (Homo sapiens) + Leucine-rich repeat-containing protein 26 (Homo sapiens) (Q2I0M4 whole entry, looked up, one chain of several): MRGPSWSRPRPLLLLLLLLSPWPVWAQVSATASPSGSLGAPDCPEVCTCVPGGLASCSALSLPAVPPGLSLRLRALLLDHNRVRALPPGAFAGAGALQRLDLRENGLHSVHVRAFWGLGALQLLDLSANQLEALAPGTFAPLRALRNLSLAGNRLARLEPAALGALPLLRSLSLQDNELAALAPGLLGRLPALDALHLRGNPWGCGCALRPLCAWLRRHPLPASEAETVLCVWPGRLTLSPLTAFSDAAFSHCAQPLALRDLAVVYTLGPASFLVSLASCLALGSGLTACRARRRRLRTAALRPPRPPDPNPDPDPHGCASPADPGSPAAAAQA
# R275C = assay: as above; details: at 30 µM
# R275C/beta1 = assay: as above; details: at 30 µM
# R275C/beta2Delta = assay: as above; details: at 30 µM
# [16] = measured here: epithelial PC-3E GFP cell survival
# [17] = measured here: mesenchymal TEM4-18 mCherry cell survival
# [18] = stronger effect = lower value, cell number ratio, induced over uninduced
# [19] = measured here: relative caspase fold change +Dox/-Dox
# [20] = measured here: total cells with miR-34 induction, stronger effect = lower value
# [21] = measured here: total cells without miR-34 induction
# [22] = MELAS cybrid survival, CellTiter-Glo 48 h, stronger effect = higher value
# [23] = Rieske KO mouse fibroblast survival, CellTiter-Glo 72 h
smiles,measurement,setting,value
C/C=C/C(=O)N(CC)c1ccccc1C,nuclear beta-catenin stimulation,[1]; at 10 µM,1.7% (inactive)
same,nuclear beta-catenin stimulation,"[1]; stimulation, at 2 µM",0.9%
same,insulin secretion stimulation,[2],-0.4% (inactive)
same,viability decrease,[3],-18.4% (inactive)
same,tube area decrease,[4],12.7% (inactive)
same,GLP1 secretion stimulation,[5],-3.7% (inactive)
same,inhibition of viability,[6],-11.3% (inactive)
same,viability decrease (inhibition),[7],19.5% (inactive)
same,viability decrease (inhibition),[8],-26.5% (inactive)
same,inhibition,[9],-11.5% (inactive)
same,red/green cell ratio (normalised),[10],1.1 (inactive)
same,normalised cell number,[10]; [16],0.88
same,normalised cell number,[10]; [17],0.97
same,fold change,[11]; [18],0.871 (inactive) and 0.856 (inactive) and 0.894 (inactive)
same,fold change,[11]; [19],1.68 and 2.74 and 1.41
same,cell count,[11]; [20],8830 and 11400 and 8670
same,cell count,[11]; [21],10100 and 13300 and 9700
same,z-score,[12]; [22],-0.397 (inactive) and -0.423 (inactive)
same,z-score,[12]; [23],-1.25 and -1.17
same,remaining NAD,[13],10 nM (inactive)
same,luciferase signal,[14],64 AU (inactive)
same,log fold change Tl+ flux,F380Y,0.0255 (inactive)
same,log fold change Tl+ flux,F380Y/beta2Delta,-0.0171 (inactive)
same,log fold change Tl+ flux,[15],0.0385 (inactive)
same,log fold change Tl+ flux,R275C,-0.0159 (inactive)
same,log fold change Tl+ flux,R275C/beta1,-0.0206 (inactive)
same,log fold change Tl+ flux,R275C/beta2Delta,0.013 (inactive)
CO[C@@]1(NC(=O)Cc2cccs2)C(=O)N2C(C(=O)O)=C(COC(N)=O)CS[C@@H]21,nuclear beta-catenin stimulation,[1]; at 10 µM,-1.4% (inactive)
same,nuclear beta-catenin stimulation,"[1]; stimulation, at 2 µM",-0.5%
same,insulin secretion stimulation,[2],2.1% (inactive)
same,viability decrease,[3],-11.8% (inactive)
same,tube area decrease,[4],26.2% (inactive)
same,GLP1 secretion stimulation,[5],-1.2% (inactive)
same,inhibition of viability,[6],14.8% (inactive)
same,viability decrease (inhibition),[7],8.9% (inactive)
same,viability decrease (inhibition),[8],-14.4% (inactive)
same,inhibition,[9],8.52% (inactive)
same,red/green cell ratio (normalised),[10],1.1 (inactive)
same,normalised cell number,[10]; [16],0.99
same,normalised cell number,[10]; [17],1.09
same,fold change,[11]; [18],1.01 (inactive) and 0.868 (inactive) and 0.891 (inactive)
same,fold change,[11]; [19],8.44 and 1.64 and 2.66
same,cell count,[11]; [20],10400 and 9040 and 11300
same,cell count,[11]; [21],10300 and 10400 and 12700
same,z-score,[12]; [22],0.626 (inactive)
same,z-score,[12]; [23],-0.518
same,remaining NAD,[13],10 nM (inactive)
same,luciferase signal,[14],108 AU (inactive)
same,log fold change Tl+ flux,F380Y,0.0585 (inactive)
same,log fold change Tl+ flux,F380Y/beta2Delta,-0.00432 (inactive)
same,log fold change Tl+ flux,[15],-0.0176 (inactive)
same,log fold change Tl+ flux,R275C,0.0592 (inactive)
same,log fold change Tl+ flux,R275C/beta1,0.00671 (inactive)
same,log fold change Tl+ flux,R275C/beta2Delta,-0.0512 (inactive)
CC(C)(C)NCC(O)COc1cccc2c1C[C@H](O)[C@H](O)C2 (stereo not given in full),nuclear beta-catenin stimulation,[1]; at 10 µM,1.8% (inactive)
same,nuclear beta-catenin stimulation,"[1]; stimulation, at 2 µM",-0.2%
same,insulin secretion stimulation,[2],-1.2% (inactive)
same,viability decrease,[3],-26.3% (inactive)
same,tube area decrease,[4],13.1% (inactive)
same,GLP1 secretion stimulation,[5],-1.3% (inactive)
same,inhibition of viability,[6],4.4% (inactive)
same,viability decrease (inhibition),[7],2.8% (inactive)
same,viability decrease (inhibition),[8],-5.7% (inactive)
same,inhibition,[9],6.69% (inactive)
same,red/green cell ratio (normalised),[10],1.06 (inactive)
same,normalised cell number,[10]; [16],1.04
same,normalised cell number,[10]; [17],1.1
same,fold change,[11]; [18],0.964 (inactive) and 0.863 (inactive)
same,fold change,[11]; [19],2.62 and 3.63
same,cell count,[11]; [20],10500 and 11100
same,cell count,[11]; [21],10900 and 12900
same,z-score,[12]; [22],0.625 (inactive)
same,z-score,[12]; [23],-0.345
same,remaining NAD,[13],10 nM (inactive)
same,luciferase signal,[14],100 AU (inactive)
same,log fold change Tl+ flux,F380Y,0.0119 (inactive)
same,log fold change Tl+ flux,F380Y/beta2Delta,0.0306 (inactive)
same,log fold change Tl+ flux,[15],0.00167 (inactive)
same,log fold change Tl+ flux,R275C,-0.00576 (inactive)
same,log fold change Tl+ flux,R275C/beta1,-0.0239 (inactive)
same,log fold change Tl+ flux,R275C/beta2Delta,0.0276 (inactive)
Cc1ccc(-c2cc(C(F)(F)F)nn2-c2ccc(S(N)(=O)=O)cc2)cc1,nuclear beta-catenin stimulation,[1]; at 10 µM,8.6% (inactive)
same,nuclear beta-catenin stimulation,"[1]; stimulation, at 2 µM",0.5%
same,insulin secretion stimulation,[2],-0.6% (inactive)
same,viability decrease,[3],-9.9% (inactive)
same,tube area decrease,[4],1.2% (inactive)
same,GLP1 secretion stimulation,[5],0.7% (inactive)
same,inhibition of viability,[6],49% (inactive)
same,viability decrease (inhibition),[7],66.6% (active)
same,viability decrease (inhibition),[8],50.1% (active)
same,inhibition,[9],13.7% (inactive)
same,red/green cell ratio (normalised),[10],1.22 (inactive)
same,normalised cell number,[10]; [16],1.08
same,normalised cell number,[10]; [17],1.32
same,z-score,[12]; [22],-0.312 (inactive) and 1.24 (inactive) and 1.08 (inactive)
same,z-score,[12]; [23],1.13 and 1.16 and 1.29
same,remaining NAD,[13],10 nM (inactive)
same,luciferase signal,[14],28 AU (inactive)
same,log fold change Tl+ flux,F380Y,0.057 (inactive)
same,log fold change Tl+ flux,F380Y/beta2Delta,-0.0192 (inactive)
same,log fold change Tl+ flux,[15],-0.0327 (inactive)
same,log fold change Tl+ flux,R275C,-0.00943 (inactive)
same,log fold change Tl+ flux,R275C/beta1,0.012 (inactive)
same,log fold change Tl+ flux,R275C/beta2Delta,-0.0274 (inactive)
Cc1ccccc1C(OCCN(C)C)c1ccccc1 (stereo not given),nuclear beta-catenin stimulation,[1]; at 10 µM,0.6% (inactive)
same,nuclear beta-catenin stimulation,"[1]; stimulation, at 2 µM",1.7%
same,insulin secretion stimulation,[2],39.3% (active)
same,viability decrease,[3],-86.6% (inactive)
same,tube area decrease,[4],2.8% (inactive)
same,GLP1 secretion stimulation,[5],2.1% (inactive)
same,inhibition of viability,[6],8.67% (inactive)
same,viability decrease (inhibition),[7],45.8% (inactive)
same,viability decrease (inhibition),[8],-5% (inactive)
same,inhibition,[9],5.27% (inactive)
same,red/green cell ratio (normalised),[10],1.09 (inactive)
same,normalised cell number,[10]; [16],0.78
same,normalised cell number,[10]; [17],0.85
same,z-score,[12]; [22],-0.259 (inactive) and -1.08 (inactive)
same,z-score,[12]; [23],-0.358 and 0.0536
same,remaining NAD,[13],10 nM (inactive)
same,luciferase signal,[14],40 AU (inactive)
same,log fold change Tl+ flux,F380Y,0.0933 (inactive) and 0.0755 (inactive)
same,log fold change Tl+ flux,F380Y/beta2Delta,0.0734 (inactive) and 0.0188 (inactive)
same,log fold change Tl+ flux,[15],-0.00307 (inactive) and 0.0363 (inactive)
same,log fold change Tl+ flux,R275C,0.02 (inactive) and -0.0278 (inactive)
same,log fold change Tl+ flux,R275C/beta1,0.0357 (inactive) and 0.0895 (inactive)
same,log fold change Tl+ flux,R275C/beta2Delta,0.0594 (inactive) and 0.0469 (inactive)
COC(=O)Nc1nc2ccc(C(=O)c3ccccc3)cc2[nH]1,nuclear beta-catenin stimulation,[1]; at 10 µM,78.6% (active)
same,nuclear beta-catenin stimulation,"[1]; stimulation, at 2 µM",42.2%
same,insulin secretion stimulation,[2],-0.3% (inactive)
same,viability decrease,[3],10.7% (inactive)
same,tube area decrease,[4],102% (active)
same,GLP1 secretion stimulation,[5],2.2% (inactive)
same,inhibition of viability,[6],56.4% (active)
same,viability decrease (inhibition),[7],27.7% (active)
same,viability decrease (inhibition),[8],51.5% (active)
same,inhibition,[9],0.811% (inactive)
same,red/green cell ratio (normalised),[10],1.27 (inactive)
same,normalised cell number,[10]; [16],0.23
same,normalised cell number,[10]; [17],0.29
same,z-score,[12]; [22],0.18 (inactive) and -0.728 (inactive) and -2.21 (inactive)
same,z-score,[12]; [23],0.0815 and 0.438 and 0.923
same,remaining NAD,[13],10 nM (inactive)
same,luciferase signal,[14],28 AU (inactive)
same,log fold change Tl+ flux,F380Y,-0.0365 (inactive)
same,log fold change Tl+ flux,F380Y/beta2Delta,-0.00923 (inactive)
same,log fold change Tl+ flux,[15],0.00509 (inactive)
same,log fold change Tl+ flux,R275C,-0.00107 (inactive)
same,log fold change Tl+ flux,R275C/beta1,0.00663 (inactive)
same,log fold change Tl+ flux,R275C/beta2Delta,-0.00163 (inactive)
